# Unmarked numbers belong to inactive results. Inconclusive results are not listed. Some of the results follow. Entries that show only a call come without a potency. Active and inactive are the calls of the source. Unless noted, calls follow the shape of the dose curve; as a rule, active = well fitted curve in the direction sought with a large enough effect; inconclusive = small, poorly fitted or top-dose-only effect, or another doubt; inactive = no such curve, though single readings can be large; an effect the other way counts as inactive or inconclusive.
# Columns and labels:
# [1] = biological target: Rap guanine nucleotide exchange factor 3 (Homo sapiens) (UniProt O95398); experiment: Confirmatory qHTS for antagonist of cAMP-regulated guanine nucleotide exchange factor 3 (EPAC1) (AID 1645880); settings: EPAC1 Rap1B-BODIPY-GDP exchange, fluorescence; activity, negative = inhibition: at 115 µM (top of the series); also: nearly all actives have a fitted effect of over 55% in size; also: potency is read from the fitted curve at half-maximal effect
# Method in brief: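 Released BODIPY-GDP fluoresces less than Rap1-bound BODIPY-GDP; the signal is followed at 480/540 nm at 5-min intervals over 30 min, after 5 min at room temperature. Reactions contain 100 nM EPAC1, 250 nM RAP1B-BODIPY-GDP and 50 uM GDP; results are normalized to ATA and DMSO.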
# [2] = biological target: Rap guanine nucleotide exchange factor 4 (Homo sapiens) (UniProt Q8WZA2); experiment: Confirmatory qHTS for agonist of cAMP-regulated guanine nucleotide exchange factor 4 (EPAC2) (AID 1645884);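 also: nucleotide exchange releases bodipy-GDP from Rap1 and this lowers its fluorescence; nearly all actives have a fitted effect of over 65% in size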; also: potency is read from the fitted curve at half-maximal effect
# [3] = biological target: Rap guanine nucleotide exchange factor 3 (Homo sapiens) (UniProt O95398); experiment: Counterscreen qHTS for antagonist of cAMP-regulated guanine nucleotide exchange factor 3 (EPAC1) (AID 1645888)
# Method in brief: (§1)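 Measured: fluorescence of BODIPY-GDP bound to Rap1B, which falls as exchange proceeds. Conditions include 50 uM competing GDP, 5 and 30 min reads, and a later cAMP challenge for antagonist detection.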
# [4] = biological target: Tumor susceptibility gene 101 protein (Homo sapiens) (UniProt Q99816); experiment: qHTS Assay for Iinhibitors of HIV-1 Budding by Blocking the Interaction of PTAP/TSG101: Hit Validation (AID 651600); also: nearly all actives have a fitted effect of over 70% in size; also: potency is read from the fitted curve at half-maximal effect
# Method in brief: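 Displacement of a FITC-labeled PTAP-motif peptide (50 nM) from the Tsg101 binding domain (10 uM) was monitored by fluorescence polarization after a 20 min room-temperature incubation.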
# [5] = biological target: Rap guanine nucleotide exchange factor 4 (Homo sapiens) (UniProt Q8WZA2); experiment: Confirmatory qHTS for antagonist of cAMP-regulated guanine nucleotide exchange factor 4 (EPAC2) (AID 1645885); also: nearly all actives have a fitted effect of over 25% in size; also: potency is read from the fitted curve at half-maximal effect
# [6] = biological target: Rap guanine nucleotide exchange factor 3 (Homo sapiens) (UniProt O95398); experiment: Counterscreen qHTS for agonist of cAMP-regulated guanine nucleotide exchange factor 3 (EPAC1) (AID 1645889); also: nearly all actives have a fitted effect of over 40% in size; also: potency is read from the fitted curve at half-maximal effect
# Method in brief: as §1
# [7] = Counterscreen for APE1 Inhibitors: Fluorescent Dye Displacement Assay (AID 2564);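 also: loss of thiazole orange fluorescence as the dye is displaced from duplex DNA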
# Method in brief: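 Endpoint fluorescence read at 480 nm excitation / 540 nm emission; DNA-binding compounds lower signal by displacing 250 nM Thiazole Orange from 50 nM dsDNA containing a tetrahydrofuran abasic site, Tris-HCl pH7.5 buffer with NaCl and MgCl2.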
# [8] = biological target: Endonuclease 4 (Escherichia coli (strain K12)) (UniProt P0A6C1); experiment: Counterscreen for APE1 Inhibitors: qHTS Assay for Inhibitors of Endonuclease IV (AID 2565)
# Method in brief: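 Enzyme (2 nM) + compound, 15 min RT; add 50 nM TAMRA/BHQ-2 THF-site dsDNA; kinetic read ex525/em598, 3 reads/60 s; activity = read 3 − read 1. Buffer Tris pH 7.5, 50 mM NaCl, 2 mM MgCl2, DTT, Tween-20.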
# [9] = biological target: DNA repair nuclease/redox regulator APEX1 (Homo sapiens) (UniProt P27695); experiment: Confirmation qHTS Assay for Inhibitors of the Human Apurinic/apyrimidinic Endonuclease 1 (APE1) (AID 2572); settings: purified APE1, fluorogenic abasic-site DNA cleavage; also: potency is read from the fitted curve at half-maximal effect; nearly all actives have a fitted effect of over 30% in size
# Method in brief: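 Confirmation qHTS in dose-response format: APE1 exposed to compound 15 min at RT, then reaction started with 50 nM final TAMRA/BHQ-2 abasic substrate. Three fluorescence reads 60 s apart; endpoint minus initial read gives progress.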
# [10] = biological target: DNA repair nuclease/redox regulator APEX1 (Homo sapiens) (UniProt P27695); experiment: qHTS FP-Based Assay for Inhibitors of the Human Apurinic/apyrimidinic Endonuclease 1 (APE1) (AID 2573)
# [11] = Stat Signaling Pathway (AID 446; active = well fitted curve in either direction with a large enough effect, not every such curve was filed as active;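 also: ME-180 cervical cancer cells given 40 pM IL-6 alongside compound; SIE-controlled beta-lactamase reporter measured as 460/530 nm FRET emission ratio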)
# Method in brief: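 Emission at 460 and 530 nm (excitation 405 nm) reports SIE-controlled beta-lactamase in ME-180 cells. Cells received compound with 40 pM IL-6 for 5 hrs at 37 C; data scaled between 300 pM IL-6 and 125 nM JAK-inhibitor controls.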
# [12] = biological target: Glucocorticoid receptor (Homo sapiens) (UniProt P04150); experiment: GR-GFP Redistribution (AID 450;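 active = compounds whose dose series gives a full or clear partial fitted curve of increased nuclear translocation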; also: potency is read from the fitted curve at half-maximal effect); settings: U2OS GR-GFP nuclear translocation, laser cytometry, 2 h
# Chain of Glucocorticoid receptor (Homo sapiens) (P04150 whole entry, looked up): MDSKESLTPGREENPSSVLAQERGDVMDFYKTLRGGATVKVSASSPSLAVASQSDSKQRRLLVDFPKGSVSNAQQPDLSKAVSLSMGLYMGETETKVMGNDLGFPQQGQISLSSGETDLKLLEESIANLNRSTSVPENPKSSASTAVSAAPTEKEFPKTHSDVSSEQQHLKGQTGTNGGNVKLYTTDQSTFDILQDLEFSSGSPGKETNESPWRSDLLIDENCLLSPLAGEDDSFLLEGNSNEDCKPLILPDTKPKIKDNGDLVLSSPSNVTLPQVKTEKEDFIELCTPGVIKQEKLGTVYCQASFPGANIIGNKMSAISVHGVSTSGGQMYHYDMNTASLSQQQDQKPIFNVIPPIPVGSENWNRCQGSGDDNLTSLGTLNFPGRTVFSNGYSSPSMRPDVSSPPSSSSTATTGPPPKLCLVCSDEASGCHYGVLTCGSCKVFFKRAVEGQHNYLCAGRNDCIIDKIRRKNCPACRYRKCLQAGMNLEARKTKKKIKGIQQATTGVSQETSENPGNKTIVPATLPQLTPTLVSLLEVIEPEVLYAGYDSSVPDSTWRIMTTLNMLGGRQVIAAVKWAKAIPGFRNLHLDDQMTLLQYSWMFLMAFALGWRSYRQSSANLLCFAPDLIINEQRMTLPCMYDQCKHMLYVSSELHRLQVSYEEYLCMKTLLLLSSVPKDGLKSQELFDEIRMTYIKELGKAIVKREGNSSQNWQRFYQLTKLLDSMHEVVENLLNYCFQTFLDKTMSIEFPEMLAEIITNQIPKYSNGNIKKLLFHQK
# Chain of Rap guanine nucleotide exchange factor 3 (Homo sapiens) (O95398 whole entry, looked up): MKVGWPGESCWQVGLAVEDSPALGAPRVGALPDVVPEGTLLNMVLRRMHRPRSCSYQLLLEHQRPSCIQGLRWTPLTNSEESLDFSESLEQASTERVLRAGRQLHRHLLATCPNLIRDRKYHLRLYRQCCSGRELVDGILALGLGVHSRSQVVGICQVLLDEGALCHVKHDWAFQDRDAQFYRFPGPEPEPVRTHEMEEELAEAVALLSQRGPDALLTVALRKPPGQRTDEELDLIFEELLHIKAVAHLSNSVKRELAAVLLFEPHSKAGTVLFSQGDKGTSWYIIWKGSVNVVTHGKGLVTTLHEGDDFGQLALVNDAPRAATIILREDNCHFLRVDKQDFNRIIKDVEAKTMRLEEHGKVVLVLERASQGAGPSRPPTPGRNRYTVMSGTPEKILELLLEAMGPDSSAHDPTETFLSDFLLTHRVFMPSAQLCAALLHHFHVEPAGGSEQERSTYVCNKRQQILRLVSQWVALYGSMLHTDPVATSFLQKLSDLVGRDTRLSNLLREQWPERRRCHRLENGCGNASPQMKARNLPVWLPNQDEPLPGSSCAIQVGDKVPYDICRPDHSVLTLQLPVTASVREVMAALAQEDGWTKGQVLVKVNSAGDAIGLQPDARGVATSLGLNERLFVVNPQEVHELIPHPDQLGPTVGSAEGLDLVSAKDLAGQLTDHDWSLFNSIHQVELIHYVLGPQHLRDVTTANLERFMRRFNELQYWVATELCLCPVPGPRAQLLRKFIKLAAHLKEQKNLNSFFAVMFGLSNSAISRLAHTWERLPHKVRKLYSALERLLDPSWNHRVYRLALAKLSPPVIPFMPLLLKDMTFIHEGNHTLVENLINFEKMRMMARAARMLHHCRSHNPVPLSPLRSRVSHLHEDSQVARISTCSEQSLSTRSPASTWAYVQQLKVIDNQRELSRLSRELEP
# Chain of Rap guanine nucleotide exchange factor 4 (Homo sapiens) (Q8WZA2 whole entry, looked up): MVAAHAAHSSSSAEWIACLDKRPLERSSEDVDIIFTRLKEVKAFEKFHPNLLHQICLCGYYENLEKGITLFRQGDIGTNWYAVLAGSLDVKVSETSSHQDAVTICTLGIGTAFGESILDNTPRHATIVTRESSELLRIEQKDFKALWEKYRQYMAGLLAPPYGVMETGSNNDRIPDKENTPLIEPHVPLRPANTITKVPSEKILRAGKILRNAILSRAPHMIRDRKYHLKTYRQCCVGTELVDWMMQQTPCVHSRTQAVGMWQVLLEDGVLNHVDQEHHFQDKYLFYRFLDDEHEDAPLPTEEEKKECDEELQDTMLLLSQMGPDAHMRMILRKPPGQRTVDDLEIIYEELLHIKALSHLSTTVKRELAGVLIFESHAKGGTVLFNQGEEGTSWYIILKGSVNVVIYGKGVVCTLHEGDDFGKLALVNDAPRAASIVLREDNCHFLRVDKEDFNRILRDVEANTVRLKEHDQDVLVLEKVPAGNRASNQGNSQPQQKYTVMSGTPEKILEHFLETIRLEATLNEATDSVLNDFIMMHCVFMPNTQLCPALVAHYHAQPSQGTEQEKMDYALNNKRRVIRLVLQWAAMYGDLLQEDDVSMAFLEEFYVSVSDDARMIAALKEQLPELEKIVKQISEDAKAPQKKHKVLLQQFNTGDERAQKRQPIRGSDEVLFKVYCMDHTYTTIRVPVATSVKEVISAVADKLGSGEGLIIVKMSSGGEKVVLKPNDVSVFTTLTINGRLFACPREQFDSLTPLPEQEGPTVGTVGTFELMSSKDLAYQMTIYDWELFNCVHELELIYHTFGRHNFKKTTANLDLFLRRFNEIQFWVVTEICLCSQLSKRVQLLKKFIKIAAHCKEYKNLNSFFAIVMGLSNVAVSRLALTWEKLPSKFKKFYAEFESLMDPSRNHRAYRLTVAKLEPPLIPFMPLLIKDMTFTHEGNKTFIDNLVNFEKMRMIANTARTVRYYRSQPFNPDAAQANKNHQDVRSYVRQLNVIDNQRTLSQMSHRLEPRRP
# Chain of Tumor susceptibility gene 101 protein (Homo sapiens) (Q99816 whole entry, looked up, the tested form may be a part): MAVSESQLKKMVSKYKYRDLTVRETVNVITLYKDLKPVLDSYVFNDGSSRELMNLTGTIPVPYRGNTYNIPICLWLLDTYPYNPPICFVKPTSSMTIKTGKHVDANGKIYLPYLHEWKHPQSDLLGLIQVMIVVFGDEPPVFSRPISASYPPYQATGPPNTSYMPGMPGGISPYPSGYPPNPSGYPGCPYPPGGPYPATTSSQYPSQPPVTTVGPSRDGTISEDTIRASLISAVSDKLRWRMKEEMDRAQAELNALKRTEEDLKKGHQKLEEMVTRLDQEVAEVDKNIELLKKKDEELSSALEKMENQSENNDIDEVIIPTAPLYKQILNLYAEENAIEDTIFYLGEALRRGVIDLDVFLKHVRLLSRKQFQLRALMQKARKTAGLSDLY
# Chain of DNA repair nuclease/redox regulator APEX1 (Homo sapiens) (P27695 whole entry, looked up): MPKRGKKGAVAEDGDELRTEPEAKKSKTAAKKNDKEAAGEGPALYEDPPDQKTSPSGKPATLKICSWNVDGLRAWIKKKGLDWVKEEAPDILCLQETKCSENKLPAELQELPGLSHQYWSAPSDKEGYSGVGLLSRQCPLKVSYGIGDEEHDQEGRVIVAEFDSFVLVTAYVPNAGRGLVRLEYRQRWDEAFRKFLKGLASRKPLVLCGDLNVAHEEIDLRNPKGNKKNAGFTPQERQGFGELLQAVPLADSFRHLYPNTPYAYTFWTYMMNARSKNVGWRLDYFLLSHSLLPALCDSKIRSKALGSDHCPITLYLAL
smiles,measurement,setting,value
Brc1ccccc1Cn1c(-c2cncs2)nc2ccccc21,Potency,[1],inactive
same,Potency,[2],inactive
same,Potency,[3],inactive
COc1ccc2c3c(cccc13)C(=O)CC2,Potency,[4],18.3 µM (active)
same,Potency,[1],inactive
same,Potency,[2],112 µM (active)
same,Potency,[5],inactive
same,Potency,[6],31.6 µM (active)
Cc1nn(C)c(C)c1N1C(=O)c2cccc3c(N)ccc(c23)C1=O,Potency,[4],2.59 µM (active)
same,Potency,[1],inactive
same,Potency,[2],5.01 µM (active)
same,Potency,[5],inactive
same,"activity change, negative = inhibition",[3],353% [at 30.8 µM]
same,Potency,[6],11.2 µM (active)
Cc1nc2ccccc2n2c(O)c(CC(=O)O)cc12,Potency,[4],14.6 µM (active)
same,Potency,[1],inactive
same,Potency,[2],112 µM (active)
same,Potency,[5],inactive
same,Potency,[3],inactive
same,Potency,[6],44.7 µM (active)
Cc1ccc(NC(=O)CSc2nnc(-c3cc4occc4n3C)n2-c2ccccc2C)c(Cl)c1,Potency,[1],inactive
same,Potency,[2],inactive
same,Potency,[3],inactive
O=C(NCCOc1ccc(F)cc1)c1ccccc1SCc1ccccc1,Potency,[1],inactive
same,activation,[2],"7.88% [at 17.1 µM, percent relative to cAMP agonist control]"
same,"activity change, negative = inhibition",[3],18.3% [at 30.8 µM]
Cc1ccc2oc(=O)n(Cc3ccccc3)c2c1,Potency,[1],inactive
same,activation,[2],"5.26% [at 17.1 µM, percent relative to cAMP agonist control]"
same,"activity change, negative = inhibition",[3],1.72% [at 30.8 µM]
COc1ccccc1NC(=O)c1sc2nc(Cc3ccccc3)cc(C(F)(F)F)c2c1N,Potency,[4],13 µM (active)
same,Potency,[1],inactive
same,activation,[2],"-0.606% [at 17.1 µM, percent relative to cAMP agonist control]"
same,Potency,[5],inactive
same,"activity change, negative = inhibition",[3],-9.81% [at 30.8 µM]
O=C(O)c1ccccc1C1=Nc2ccc(O)cc2Oc2cc(O)ccc21,Potency,[4],13 µM (active)
same,Potency,[1],inactive
same,activation,[2],"14.2% [at 17.1 µM, percent relative to cAMP agonist control]"
same,Potency,[5],inactive
same,"activity change, negative = inhibition",[3],-1.01% [at 30.8 µM]
same,Potency,[6],15.8 µM (active)
CCC1(c2ccccc2)NC(=O)N(CC(=O)Nc2ccc(OC)nc2)C1=O (stereo not drawn),Potency,[4],18.3 µM (active)
same,Potency,[1],inactive
same,activation,[2],"15.1% [at 17.1 µM, percent relative to cAMP agonist control]"
same,Potency,[5],inactive
same,"activity change, negative = inhibition",[3],-15.6% [at 30.8 µM]
same,activation,[6],14.8% [at 30.8 µM]
O=C(NCc1ccc(F)cc1)c1cccc2c1C(=O)c1ccc(N3CCC(Cc4ccccc4)CC3)cc1S2(=O)=O,Potency,[4],10.3 µM (active)
same,Potency,[1],inactive
same,activation,[2],"30% [at 17.1 µM, percent relative to cAMP agonist control]"
same,Potency,[5],inactive
same,"activity change, negative = inhibition",[3],83.7% [at 30.8 µM]
Cc1ccc(OCc2nc3ccccc3n2CC(C)C)cc1,Potency,[1],inactive
same,Potency,[2],inactive
same,Potency,[5],inactive
same,Potency,[6],inactive
COCCn1c2nc(=O)n(-c3ccccc3)c(=O)c-2nc2ccccc21,Potency,[1],inactive
same,Potency,[2],100 µM (active)
same,Potency,[5],75.7 µM (active)
same,Potency,[6],39.8 µM (active)
N#Cc1c(-c2cccs2)nc(SCC(=O)c2ccc(Br)cc2)[nH]c1=O,outcome,[7],inactive
same,outcome,[8],inactive
same,Potency,[9],15.8 µM (active)
same,outcome,[10],inactive
same,Potency,[1],22.4 µM (active)
same,activation,[2],"8.4% [at 17.1 µM, percent relative to cAMP agonist control]"
same,Potency,[5],inactive
same,activation,[6],12.5% [at 30.8 µM]
CCN(CC)c1ccc(/C=C(\C#N)C(=O)c2ccc(Br)cc2)cc1,Potency,[4],inactive
same,Potency,[1],inactive
same,Potency,[2],112 µM (active)
same,Potency,[5],inactive
same,Potency,[3],inactive
Cc1ccc[n+](-c2nc([O-])sc2C=O)c1,Potency,[4],4.61 µM (active)
same,Potency,[1],inactive
same,Potency,[2],100 µM (active)
same,Potency,[5],inactive
same,Potency,[3],inactive
same,Potency,[6],39.8 µM (active)
Cc1cc(/C=C2\SC(=S)N(C)C2=O)c(C)n1-c1ccccc1O,Potency,[1],inactive
same,Potency,[2],100 µM (active)
same,Potency,[5],inactive
same,Potency,[6],89.1 µM (active)
CCN(CC)c1ccc2cc(-c3nnc(-c4ccncc4)o3)c(=O)oc2c1,outcome,[11],inactive
same,Potency,[12],3.51 µM (active)
same,Potency,[4],inactive
same,Potency,[1],inactive
same,Potency,[2],100 µM (active)
same,Potency,[5],75.7 µM (active)
same,Potency,[3],inactive
CCN1CCc2c(sc(NC(=O)CSc3ccccc3)c2-c2nc3ccccc3s2)C1,Potency,[4],inactive
same,Potency,[1],inactive
same,Potency,[2],inactive
same,Potency,[5],3.79 µM (active)
same,Potency,[3],inactive
N#C/C(=C\c1ccc(Sc2ccc(Cl)cc2)o1)c1nc2ccccc2[nH]1,Potency,[1],inactive
same,Potency,[5],inactive
same,Potency,[3],inactive
Cc1ccccc1C(=O)O/N=C(\c1ccccc1)c1ccccn1,Potency,[1],inactive
same,activation,[2],"8.13% [at 17.1 µM, percent relative to cAMP agonist control]"
same,"activity change, negative = inhibition",[3],3.56% [at 30.8 µM]
COC(=O)CCc1nc2cc(Cl)ccc2n(Cc2ccccc2)c1=O,Potency,[1],inactive
same,Potency,[2],inactive
same,Potency,[3],inactive
CSc1ncccc1C(=O)OCc1c(F)cccc1Cl,Potency,[1],inactive
same,Potency,[2],inactive
same,Potency,[3],inactive
CCCN1CC=C2C(C#N)=C(N)C(C#N)(C#N)C(c3cccc(OC)c3OC)C2C1 (stereo not drawn),Potency,[1],inactive
same,Potency,[5],12 µM (active)
same,Potency,[3],inactive
COC(=O)C1=NN(c2ccc(C)cc2)C2(S1)SC(C(C)=O)=C(C)N2c1ccccc1 (stereo not drawn),Potency,[1],inactive
same,Potency,[2],100 µM (active)
same,Potency,[3],inactive
same,Potency,[6],inactive

# From PubChem BioAssay (NCATS)
